# Data as given in PubChem BioAssay.
# For some assays here: Potency and affinity values are given separately. Records with an inconclusive call do not appear. This is one part of the list. Calls of active or inactive are those of the source. Unless noted, the rule behind the calls is not given here.
# Experiments:
# [1] = general cell-killing toxicity readout – plate reader, dry powder samples, cytotoxicity control for PAX8 inhibitor project, dose response (AID 743021)
# [2] = CMV-driven luciferase expression suppression in HEK293 – cell-based, luminescence, dry powder, counter-screen for Pax8 inhibitor project, dose response (AID 743020;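 active = signal-lowering compounds whose fitted half-maximal concentration is at or below twice the top tested dose in every run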;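 note: HEK293 cells stably expressing the CMV luciferase reporter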)
# [3] = IGROV1 cell killing – plate reader, dry powder samples, PAX8 inhibitor project, dose response (AID 743043);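 note: more negative means fewer viable cells or more cytotoxicity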
# [4] = OVCAR-3 cell viability loss – plate reader, dry powder samples, PAX8 inhibitor project, dose response (AID 743044); conditions: max activity: at 35 µM, stronger effect = lower value unless noted
# [5] = toxicity toward immortalized ovarian surface epithelium – cell-based, plate reader, dry powder samples, cytotoxicity control for PAX8 inhibitor project, dose response (AID 743045);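 note: 0% = neutral control median and -100% = positive control median; more negative values mean more cell killing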
# [6] = OVCAR8 cell viability loss – plate reader, dry powder samples, PAX8 project, dose response (AID 743197)
# [7] = A2780 cell killing – plate reader, dry powder samples, cytotoxicity control, dose response (AID 743046);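 note: 0% = neutral control wells and -100% = cytotoxic reference compound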
# [8] = A549 cell cytotoxicity, dose response, cytotoxicity control, plate reader, cherry-pick, antagonist series (AID 743412);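 note: 0% = neutral control wells and -100% = positive control wells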
# [9] = toxicity toward HepG2 liver cells – cell-based, plate reader, cherry-pick, antagonist series, cytotoxicity control, dose response (AID 743416);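 note: 0% = neutral control wells and -100% = positive control wells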
# [10] = Ring1 de-repression measured by qPCR – cell-based, mouse ESC, RT-qPCR, cherry-pick, esBAF inhibitor project, confirmation (AID 743176;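 active = Ring1 gene expression raised more than 2-fold over untreated cells in both replicates at either tested dose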;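 note: Ring1 transcript normalised to actin housekeeping signal by TaqMan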); conditions: mouse ESC E14, Ring1 mRNA RT-qPCR fold change, stronger effect = higher value
# [11] = Bmi1 mRNA increase in mouse ESCs – cell-based, RT-qPCR, mouse ESC, single point, cherry-pick, confirmation (AID 743180;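 active = Bmi1 expression fold change above 6 at either tested concentration, seen in replicate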;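 note: higher fold means more Bmi1 de-repression and stronger esBAF inhibition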); conditions: mouse ESC E14, Bmi1 mRNA qPCR fold, stronger effect = higher value
# [12] = viability loss in A549 cells – cell-based, plate reader, single point, cherry-pick, cytotoxicity control (AID 743188); conditions: at 25 µM
# [13] = viability loss in HepG2 cells – cell-based, plate reader, single point, cherry-pick, cytotoxicity control (AID 743189; in the data active = activity change below about -50%); conditions: at 25 µM, stronger effect = lower value
# [14] = viability loss in HEK293 cells – cell-based, plate reader, single point, cherry-pick, cytotoxicity control (AID 743190; in the data active = activity change below about -38%, passing the limit was not always enough); conditions: at 25 µM
# [15] = Fgf4 repression measured by qPCR – cell-based, mouse ESC, RT-qPCR, cherry-pick, esBAF inhibitor project, confirmation (AID 743177;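 active = Fgf4 expression under 0.8 fold of control in both repeat measurements at one or both tested doses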;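 note: Fgf4 transcript normalised to actin in duplex TaqMan qPCR; cells exposed to compound for 24 h before lysis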); conditions: mouse ESC E14, Fgf4 mRNA qPCR fold change, stronger effect = lower value
smiles,measurement,setting,value
COc1cccc(N2CCN(C(=O)c3ccc(CS(=O)c4ccccc4Cl)o3)CC2)c1 (centres undefined),outcome,[1],inactive
C[C@H]1CN([C@@H](C)CO)C(=O)c2cc(NS(=O)(=O)c3ccccc3)ccc2O[C@@H]1CN(C)Cc1ccc(Oc2ccccc2)cc1,outcome,[2],inactive
same,outcome,[1],inactive
same,outcome,[3],inactive
same,max activity,[4],"-20.4% [at 8 µM, stronger effect = lower value] (inactive)"
same,outcome,[5],inactive
same,outcome,[6],inactive
CCOC(=O)c1c(-c2ccc(F)cc2)csc1NC(=O)CN1C(=O)NC2(CCCCC2C)C1=O (centres undefined),outcome,[1],inactive
C[C@H]1CCCCO[C@H](CN(C)Cc2ccc(C(F)(F)F)cc2)[C@@H](C)CN([C@@H](C)CO)C(=O)c2cc(NC(=O)c3ccccc3)ccc2O1,outcome,[2],inactive
same,outcome,[1],inactive
same,outcome,[5],inactive
same,outcome,[7],inactive
same,outcome,[6],inactive
COc1cccc(-c2ccc([C@H]3[C@@H](CO)N(C(=O)Cc4ccccc4)[C@H]3C#N)cc2)c1,outcome,[2],inactive
same,outcome,[1],inactive
same,outcome,[3],inactive
same,outcome,[5],inactive
same,outcome,[6],inactive
C[C@H]1CCCCO[C@H](CN(C)Cc2ccc(C(F)(F)F)cc2)[C@@H](C)CN([C@@H](C)CO)C(=O)c2cc(NS(=O)(=O)c3ccc(Cl)cc3)ccc2O1,outcome,[2],inactive
same,outcome,[1],inactive
same,max activity,[4],"16.3% [at 1 µM, stronger effect = lower value] (inactive)"
same,outcome,[5],inactive
same,outcome,[7],inactive
Cc1ccc(S(=O)(=O)Nc2ccc3c(c2)CC(=O)N([C@H](C)CO)C[C@H](C)[C@H](CN(C)S(=O)(=O)c2ccc(F)cc2)O3)cc1,outcome,[2],inactive
same,outcome,[1],inactive
same,outcome,[3],inactive
same,outcome,[5],inactive
same,outcome,[7],inactive
same,outcome,[6],inactive
C[C@H](CO)N1C[C@H](C)[C@H](CN(C)Cc2ccc(C(F)(F)F)cc2)OCCCC[C@H](C)Oc2ccc(NS(=O)(=O)c3ccccc3)cc2C1=O,outcome,[2],inactive
same,outcome,[5],inactive
same,outcome,[7],inactive
Cc1ccccc1CNC(=O)C1CCCN(c2nnc(C)c3c(C)n(-c4ccccc4)nc23)C1 (centres undefined),outcome,[2],inactive
same,outcome,[1],inactive
same,outcome,[7],inactive
C[C@H]1CCCCO[C@@H](CN(C)Cc2ccc(C(F)(F)F)cc2)[C@@H](C)CN([C@@H](C)CO)C(=O)c2cc(NC(=O)c3ccccc3)ccc2O1,outcome,[2],inactive
same,outcome,[1],inactive
same,outcome,[5],inactive
same,outcome,[7],inactive
C[C@@H]1CN([C@@H](C)CO)S(=O)(=O)c2ccc(C#CC3CCCC3)cc2O[C@H]1CN(C)Cc1cccnc1,outcome,[6],inactive
CN(C(=O)OC(C)(C)C)c1ccc(-c2nc3ccccc3s2)cc1,outcome,[8],inactive
O=C(O)c1cccc(COc2ccc3c(c2)CCC3)c1,outcome,[9],inactive
COc1ccc(Nc2ccc3ccccc3c2)cc1,fold change,"[10]; Ring1 fold increase, at 7 µM",1.4
same,fold change,[10]; at 33 µM,1.14 (inactive)
same,fold change,"[11]; Bmi1 de-repression, at 7 µM",1.37
same,fold change,[11]; at 33 µM,2.11 (inactive)
same,cell viability change % (negative = cytotoxic),[12],-5.46% (inactive)
same,"activity change, negative = inhibition",[13],10% (inactive)
same,"activity change, negative = inhibition",[14],-0.0365% (inactive)
O=c1c2c(nc3cc(-c4ccc(F)cc4)[nH]n13)CCCC2,outcome,[8],inactive
CC1CCCN(c2ncnc3c2cnn3-c2ccccc2)C1 (centres undefined),outcome,[8],inactive
CCc1sc(C(=O)N2CCN(CC(=O)Nc3cccc(F)c3)CC2)cc1C,fold change,"[10]; Ring1 fold increase, at 7 µM",1.14
same,fold change,[10]; at 33 µM,1.01 (inactive)
same,Fgf4 expression fold change,"[15]; Fgf4 expression, at 7 µM",1.11
same,Fgf4 expression fold change,[15]; at 33 µM,0.972 (inactive)
same,fold change,"[11]; Bmi1 de-repression, at 7 µM",1.34
same,fold change,[11]; at 33 µM,1.56 (inactive)
same,cell viability change % (negative = cytotoxic),[12],0.0417% (inactive)
same,"activity change, negative = inhibition",[13],-21.7% (inactive)
same,"activity change, negative = inhibition",[14],-24% (inactive)
COc1ccc(NC(=O)Nc2cccc([N+](=O)[O-])c2)cc1Cl,outcome,[8],inactive
Cc1nc(-c2ccccc2)sc1-c1nnc(C2CC2)o1,fold change,"[10]; Ring1 fold increase, at 7 µM",1.23
same,fold change,[10]; at 33 µM,1.31 (inactive)
same,Fgf4 expression fold change,"[15]; Fgf4 expression, at 7 µM",0.99
same,Fgf4 expression fold change,[15]; at 33 µM,1.05 (inactive)
same,fold change,"[11]; Bmi1 de-repression, at 7 µM",1.21
same,fold change,[11]; at 33 µM,1.79 (inactive)
same,cell viability change % (negative = cytotoxic),[12],1.56% (inactive)
same,"activity change, negative = inhibition",[13],-14.2% (inactive)
same,"activity change, negative = inhibition",[14],-0.816% (inactive)
O=C(Cn1ncc(Cl)c(Cl)c1=O)c1ccc2c(c1)OCCO2,outcome,[8],inactive
COc1cc2ccccc2cc1C(=O)Nc1ccncc1,fold change,"[10]; Ring1 fold increase, at 7 µM",1.36
same,fold change,[10]; at 33 µM,1.54 (inactive)
same,Fgf4 expression fold change,"[15]; Fgf4 expression, at 7 µM",0.817
same,Fgf4 expression fold change,[15]; at 33 µM,1.21 (inactive)
same,fold change,"[11]; Bmi1 de-repression, at 7 µM",1.73
same,fold change,[11]; at 33 µM,2.14 (inactive)
same,cell viability change % (negative = cytotoxic),[12],-3.23% (inactive)
same,"activity change, negative = inhibition",[13],-16.4% (inactive)
same,"activity change, negative = inhibition",[14],6.79% (inactive)
C/C(=C\C(=O)c1cccnc1)Nc1ccc(C)c(C)c1,fold change,"[10]; Ring1 fold increase, at 7 µM",1.22
same,fold change,[10]; at 33 µM,1.07 (inactive)
same,Fgf4 expression fold change,"[15]; Fgf4 expression, at 7 µM",1.06
same,Fgf4 expression fold change,[15]; at 33 µM,0.903 (inactive)
same,fold change,"[11]; Bmi1 de-repression, at 7 µM",1.46
same,fold change,[11]; at 33 µM,1.59 (inactive)
same,cell viability change % (negative = cytotoxic),[12],-3.61% (inactive)
same,"activity change, negative = inhibition",[13],12.6% (inactive)
same,"activity change, negative = inhibition",[14],-0.923% (inactive)
